# Key:
# Conditions in all cases: concentration: 1 μM, replicates: in singlicate; n = 1
# [1] = test system: SRMS
# [2] = test system: SRPK1
# [3] = test system: SRPK2
# [4] = test system: SRPK3
# [5] = test system: STK16
# [6] = test system: STK33
# [7] = test system: STK35
# [8] = test system: STK36
# [9] = test system: STK39
# [10] = test system: SYK
# [11] = test system: SgK110
# [12] = test system: T1, TAK1
# T1 construct: gene MAP3K7
# [13] = test system: TAOK1
# [14] = test system: TAOK2
# [15] = test system: TAOK3
# [16] = test system: TBK1
# [17] = test system: TEC
# [18] = test system: TESK1
# [19] = test system: TGFBR1
# [20] = test system: TGFBR2
# 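Note: KINOMEscan kinase panel screen.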
Compound,%Inh [1] [%],%Inh [2] [%],%Inh [3] [%],%Inh [4] [%],%Inh [5] [%],%Inh [6] [%],%Inh [7] [%],%Inh [8] [%],%Inh [9] [%],%Inh [10] [%],%Inh [11] [%],%Inh [12] [%],%Inh [13] [%],%Inh [14] [%],%Inh [15] [%],%Inh [16] [%],%Inh [17] [%],%Inh [18] [%],%Inh [19] [%],%Inh [20] [%]
Cl.O=S(=O)(c1cccc(F)c1)c1ccc(Nc2ncnc3cc(Br)sc23)cc1Cl [GSK306886],0,100,0,0,25,0,0,0,1,5,0,0,0,0,0,9,0,0,7,0
Cn1cc(-c2ccc3c(c2)CCN3C(=O)Cc2cccc(C(F)(F)F)c2)c2c(N)ncnc21 [GSK2606414],0,24,0,100,11,0,0,0,1,0,0,0,4,0,3,9,1,5,0,9
CS(=O)(=O)CCNCc1ccc(-c2ccc3ncnc(Nc4ccc(OCc5ccccc5)c(Cl)c4)c3c2)o1.Cl [GW574783],0,0,0,19,0,8,0,0,5,0,0,0,0,0,0,2,7,4,11,9
Cl.c1ccc(Cn2ccc3cc(Nc4ncnc5ccccc45)ccc32)cc1 [GW275568],15,11,0,0,19,0,0,20,18,26,0,6,0,23,0,39,4,9,29,0
O=C(Nc1ccccc1)Nc1ccc(Oc2ccc3nccn3n2)cc1,3,28,16,16,0,9,0,0,0,6,27,0,0,5,0,34,10,11,0,27
CNc1nccc(-c2c(-c3ccc(F)cc3)ncn2C2CCN(C)CC2)n1 [SB-222903],15,0,0,0,0,13,0,3,0,27,36,0,0,7,0,1,10,3,24,0
CSc1ccc(NC2=C(c3ccccc3Cl)C(=O)NC2=O)cc1 [SB-342411],0,7,0,5,14,0,5,48,19,23,0,7,0,1,0,27,10,6,0,0
Fc1ccc(Nc2nccc(-c3c(-c4ccc(Cl)cc4)nn4ncccc34)n2)cc1F [GW829058],22,0,0,6,23,1,0,8,22,7,9,38,10,16,27,31,8,16,0,0
COc1ccc(Nc2nccc(N3CCC(NC(=O)Nc4ccc5c(c4)OCO5)C3)n2)cc1 (centres unmarked) [GSK1379745],0,29,3,17,0,3,8,0,17,40,2,0,0,0,0,18,9,12,8,0
O=C(NCCCN1CCCC1=O)c1cnc(NCc2cc(Cl)ccc2Cl)nc1NC1CCNCC1,0,21,0,4,0,0,0,0,0,8,5,27,0,0,0,12,0,2,0,6

# Reference: paper PMC5540273 (PLoS ONE, 2017)
